# Experimental data published in article PMC7862700, “An all-to-all approach to the identification of sequence-specific readers for epigenetic DNA modifications on cytosine”.
# Tests used:
# Test in all cases: DAPPL (digital affinity profiling via proximity ligation, sequencing); 10 mM Tris-HCl pH 7.5, 50 mM NaCl, 1 mM DTT, 4% glycerol, room temperature, 30 min; GST-TFs on glutathione beads, 16-mer random dsDNA library, 0.1% formaldehyde crosslink after washing; high values mean tight binding
# [1] = target: T1, FEV (Homo sapiens, UniProt Q99581 1-238); conditions: protein: recombinant; tags: N-terminal GST; dsDNA, one strand shown
# T1 sequence: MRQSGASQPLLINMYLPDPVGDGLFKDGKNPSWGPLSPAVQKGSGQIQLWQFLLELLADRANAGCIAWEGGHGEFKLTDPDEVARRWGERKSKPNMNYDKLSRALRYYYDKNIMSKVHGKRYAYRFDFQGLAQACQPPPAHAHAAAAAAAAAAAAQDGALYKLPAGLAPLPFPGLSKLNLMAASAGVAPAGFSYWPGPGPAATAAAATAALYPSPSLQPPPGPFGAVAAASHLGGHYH
# Outline: (§1)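 Human transcription factors fused to GST were expressed in yeast, captured on glutathione beads, given DNA barcodes and pooled with a GST-only negative control. Pools were incubated with 200 nmole of a 16-mer random double-stranded DNA library in Tris/NaCl/DTT/glycerol buffer at room temperature for 30 min. They were then washed, crosslinked with 0.1% formaldehyde, proximity-ligated (BsaI/T4 ligase, 1 h, 37 °C), PCR-amplified and sequenced on an Illumina NextSeq500. Binding signal is each 6-mer's read frequency for a factor divided by its frequency for the GST control.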
# [2] = target: ETV5 (Homo sapiens, UniProt P41161 1-510); conditions: protein: recombinant; tags: N-terminal GST; dsDNA, one strand shown
# Outline: as §1
# [3] = target: HSF1 (Homo sapiens, UniProt Q00613 1-529); conditions: protein: recombinant; tags: N-terminal GST; chain copies: 3; dsDNA, one strand shown
# Outline: as §1
# [4] = target: T2, SPIC (Homo sapiens, UniProt Q8N5J4 1-248); conditions: protein: recombinant; tags: N-terminal GST; dsDNA, one strand shown
# T2 sequence: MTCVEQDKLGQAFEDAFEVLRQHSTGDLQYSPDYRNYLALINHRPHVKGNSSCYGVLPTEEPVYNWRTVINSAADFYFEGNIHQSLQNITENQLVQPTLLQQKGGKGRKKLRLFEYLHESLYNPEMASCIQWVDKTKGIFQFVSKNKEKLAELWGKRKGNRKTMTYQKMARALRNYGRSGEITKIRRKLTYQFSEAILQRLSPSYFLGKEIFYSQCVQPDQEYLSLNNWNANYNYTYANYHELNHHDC
# Outline: as §1
# [5] = target: ELF4 (Homo sapiens, UniProt Q99607 1-663); conditions: protein: recombinant; tags: N-terminal GST; dsDNA, one strand shown
# Outline: as §1
# [6] = target: T3, ELK4 (Homo sapiens, UniProt P28324-2 1-405); conditions: protein: recombinant; tags: N-terminal GST; dsDNA, one strand shown
# T3 sequence: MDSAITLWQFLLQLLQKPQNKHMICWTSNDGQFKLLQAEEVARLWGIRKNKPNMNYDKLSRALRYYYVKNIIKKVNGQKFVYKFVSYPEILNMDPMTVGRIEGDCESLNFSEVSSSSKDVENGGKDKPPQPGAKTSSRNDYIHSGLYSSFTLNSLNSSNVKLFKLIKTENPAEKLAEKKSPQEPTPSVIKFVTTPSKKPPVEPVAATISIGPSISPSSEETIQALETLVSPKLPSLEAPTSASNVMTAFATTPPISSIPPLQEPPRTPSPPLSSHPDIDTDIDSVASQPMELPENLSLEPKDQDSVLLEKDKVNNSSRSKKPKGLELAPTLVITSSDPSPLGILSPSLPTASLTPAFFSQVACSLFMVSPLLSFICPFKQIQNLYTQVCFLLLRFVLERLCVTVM
# Outline: as §1
# [7] = target: T4, ETV2 (Homo sapiens, UniProt O00321 1-342); conditions: protein: recombinant; tags: N-terminal GST; dsDNA, one strand shown
# T4 sequence: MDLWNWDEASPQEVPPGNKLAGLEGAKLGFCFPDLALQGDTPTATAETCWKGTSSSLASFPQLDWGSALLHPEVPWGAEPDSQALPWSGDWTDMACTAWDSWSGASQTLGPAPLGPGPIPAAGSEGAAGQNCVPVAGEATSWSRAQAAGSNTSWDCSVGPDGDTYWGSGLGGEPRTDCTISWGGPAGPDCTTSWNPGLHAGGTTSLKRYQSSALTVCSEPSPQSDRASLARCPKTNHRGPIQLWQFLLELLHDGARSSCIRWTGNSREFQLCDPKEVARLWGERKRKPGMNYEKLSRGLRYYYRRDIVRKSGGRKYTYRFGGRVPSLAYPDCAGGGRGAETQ
# Outline: as §1
# [8] = target: T5, ELF3 (Homo sapiens, UniProt P78545 1-371); conditions: protein: recombinant; tags: N-terminal GST; dsDNA, one strand shown
# T5 sequence: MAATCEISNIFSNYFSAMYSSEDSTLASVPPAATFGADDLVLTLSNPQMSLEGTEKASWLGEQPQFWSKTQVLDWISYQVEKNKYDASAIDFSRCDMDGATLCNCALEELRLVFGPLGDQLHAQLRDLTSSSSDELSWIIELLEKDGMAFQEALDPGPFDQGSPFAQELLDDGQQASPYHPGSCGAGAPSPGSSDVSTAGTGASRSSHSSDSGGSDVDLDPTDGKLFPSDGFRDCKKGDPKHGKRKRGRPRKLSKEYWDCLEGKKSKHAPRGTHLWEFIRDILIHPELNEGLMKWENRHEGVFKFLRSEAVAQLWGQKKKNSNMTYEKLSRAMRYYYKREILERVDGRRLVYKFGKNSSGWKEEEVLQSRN
# Outline: as §1
# [9] = target: CRX (Homo sapiens, UniProt O43186 1-299); conditions: protein: recombinant; tags: N-terminal GST; dsDNA, one strand shown
# Outline: as §1
# [10] = target: ETV1 (Homo sapiens, UniProt P50549 1-477); conditions: protein: recombinant; tags: N-terminal GST; dsDNA, one strand shown
# Outline: as §1
# [11] = target: T6, ERF (Homo sapiens, UniProt P50548 1-548); conditions: protein: recombinant; tags: N-terminal GST; dsDNA, one strand shown
# T6 sequence: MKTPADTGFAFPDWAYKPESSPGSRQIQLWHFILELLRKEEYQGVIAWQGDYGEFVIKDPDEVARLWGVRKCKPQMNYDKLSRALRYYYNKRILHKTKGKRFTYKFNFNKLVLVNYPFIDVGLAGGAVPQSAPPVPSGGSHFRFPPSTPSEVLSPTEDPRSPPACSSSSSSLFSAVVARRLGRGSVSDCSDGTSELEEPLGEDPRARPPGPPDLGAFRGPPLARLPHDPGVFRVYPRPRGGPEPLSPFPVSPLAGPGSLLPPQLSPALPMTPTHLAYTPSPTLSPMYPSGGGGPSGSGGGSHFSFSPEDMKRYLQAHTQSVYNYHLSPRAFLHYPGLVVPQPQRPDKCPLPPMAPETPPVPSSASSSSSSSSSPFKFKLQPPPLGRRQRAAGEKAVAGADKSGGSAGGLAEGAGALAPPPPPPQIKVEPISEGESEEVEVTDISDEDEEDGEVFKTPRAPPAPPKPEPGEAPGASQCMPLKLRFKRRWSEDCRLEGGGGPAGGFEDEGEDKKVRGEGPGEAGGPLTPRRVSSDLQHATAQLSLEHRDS
# Outline: as §1
# [12] = target: T7, ETV3L (Homo sapiens, UniProt Q6ZN32 1-361); conditions: protein: recombinant; tags: N-terminal GST; dsDNA, one strand shown
# T7 sequence: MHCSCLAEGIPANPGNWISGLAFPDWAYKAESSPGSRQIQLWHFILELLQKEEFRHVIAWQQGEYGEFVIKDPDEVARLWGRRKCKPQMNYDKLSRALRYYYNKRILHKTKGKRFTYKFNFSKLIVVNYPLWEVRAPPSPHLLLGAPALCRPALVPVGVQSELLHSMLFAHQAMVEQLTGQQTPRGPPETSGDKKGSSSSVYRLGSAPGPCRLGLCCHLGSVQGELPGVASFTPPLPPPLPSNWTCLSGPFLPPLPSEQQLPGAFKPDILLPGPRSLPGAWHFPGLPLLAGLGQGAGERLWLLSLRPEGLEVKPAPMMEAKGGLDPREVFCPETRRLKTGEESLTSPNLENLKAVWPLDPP
# Outline: as §1
# [13] = target: T8, ETS2 (Homo sapiens, UniProt P15036 1-469); conditions: protein: recombinant; tags: N-terminal GST; dsDNA, one strand shown
# T8 sequence: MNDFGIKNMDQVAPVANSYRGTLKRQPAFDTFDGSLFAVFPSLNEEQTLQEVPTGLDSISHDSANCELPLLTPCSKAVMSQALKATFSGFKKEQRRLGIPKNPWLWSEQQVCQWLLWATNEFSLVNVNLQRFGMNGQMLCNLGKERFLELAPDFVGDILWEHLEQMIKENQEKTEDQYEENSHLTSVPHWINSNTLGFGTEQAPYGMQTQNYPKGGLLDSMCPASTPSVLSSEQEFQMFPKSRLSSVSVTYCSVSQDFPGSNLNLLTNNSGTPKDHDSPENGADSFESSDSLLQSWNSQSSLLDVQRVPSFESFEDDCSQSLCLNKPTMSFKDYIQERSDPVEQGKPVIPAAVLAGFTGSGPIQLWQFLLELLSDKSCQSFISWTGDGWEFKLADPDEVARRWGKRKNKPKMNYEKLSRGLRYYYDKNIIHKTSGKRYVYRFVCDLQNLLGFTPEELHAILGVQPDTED
# Outline: as §1
# [14] = target: T9, SPDEF (Homo sapiens, UniProt O95238 1-335); conditions: protein: recombinant; tags: N-terminal GST; dsDNA, one strand shown
# T9 sequence: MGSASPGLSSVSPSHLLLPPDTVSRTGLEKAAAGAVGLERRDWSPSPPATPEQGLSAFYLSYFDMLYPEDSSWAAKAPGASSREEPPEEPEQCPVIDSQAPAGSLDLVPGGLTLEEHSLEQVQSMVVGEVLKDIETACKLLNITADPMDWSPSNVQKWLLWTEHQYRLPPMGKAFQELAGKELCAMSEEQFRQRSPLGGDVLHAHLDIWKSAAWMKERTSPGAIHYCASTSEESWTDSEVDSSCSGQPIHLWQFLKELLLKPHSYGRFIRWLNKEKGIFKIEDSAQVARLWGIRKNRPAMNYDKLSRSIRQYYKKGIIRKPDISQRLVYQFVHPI
# Outline: as §1
# [15] = target: T10, ETV7 (Homo sapiens, UniProt Q9Y603 1-341); conditions: protein: recombinant; tags: N-terminal GST; dsDNA, one strand shown
# T10 sequence: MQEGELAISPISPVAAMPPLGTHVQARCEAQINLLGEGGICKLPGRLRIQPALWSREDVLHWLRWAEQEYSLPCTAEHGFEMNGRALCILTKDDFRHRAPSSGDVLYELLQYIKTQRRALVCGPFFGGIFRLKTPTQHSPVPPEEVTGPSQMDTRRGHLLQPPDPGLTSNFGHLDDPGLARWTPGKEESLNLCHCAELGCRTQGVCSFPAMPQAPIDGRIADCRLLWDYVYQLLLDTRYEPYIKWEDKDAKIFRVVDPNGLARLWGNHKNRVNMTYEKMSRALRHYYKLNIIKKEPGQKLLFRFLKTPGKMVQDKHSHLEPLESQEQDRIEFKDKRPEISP
# Outline: as §1
# [16] = target: T11, ELF5 (Homo sapiens, UniProt Q9UKW6-2 1-255); conditions: protein: recombinant; tags: N-terminal GST; dsDNA, one strand shown
# T11 sequence: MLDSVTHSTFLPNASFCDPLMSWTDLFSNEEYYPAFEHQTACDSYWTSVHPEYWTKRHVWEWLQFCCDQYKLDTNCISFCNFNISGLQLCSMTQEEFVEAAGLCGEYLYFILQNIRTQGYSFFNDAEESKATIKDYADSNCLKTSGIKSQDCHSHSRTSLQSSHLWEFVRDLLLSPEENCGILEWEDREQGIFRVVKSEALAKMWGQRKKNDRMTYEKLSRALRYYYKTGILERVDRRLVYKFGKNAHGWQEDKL
# Outline: as §1
# [17] = target: T12, ETV3 (Homo sapiens, UniProt P41162-2 1-143); conditions: protein: recombinant; tags: N-terminal GST; dsDNA, one strand shown
# T12 sequence: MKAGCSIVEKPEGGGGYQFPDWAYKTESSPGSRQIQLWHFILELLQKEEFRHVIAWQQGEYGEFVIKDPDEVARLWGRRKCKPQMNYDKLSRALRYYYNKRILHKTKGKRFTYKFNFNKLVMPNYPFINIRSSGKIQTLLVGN
# Outline: as §1
# [18] = target: ETV6 (Homo sapiens, UniProt P41212 1-452); conditions: protein: recombinant; tags: N-terminal GST; dsDNA, one strand shown
# Outline: as §1
# HSF1, sequence (Q00613 whole entry): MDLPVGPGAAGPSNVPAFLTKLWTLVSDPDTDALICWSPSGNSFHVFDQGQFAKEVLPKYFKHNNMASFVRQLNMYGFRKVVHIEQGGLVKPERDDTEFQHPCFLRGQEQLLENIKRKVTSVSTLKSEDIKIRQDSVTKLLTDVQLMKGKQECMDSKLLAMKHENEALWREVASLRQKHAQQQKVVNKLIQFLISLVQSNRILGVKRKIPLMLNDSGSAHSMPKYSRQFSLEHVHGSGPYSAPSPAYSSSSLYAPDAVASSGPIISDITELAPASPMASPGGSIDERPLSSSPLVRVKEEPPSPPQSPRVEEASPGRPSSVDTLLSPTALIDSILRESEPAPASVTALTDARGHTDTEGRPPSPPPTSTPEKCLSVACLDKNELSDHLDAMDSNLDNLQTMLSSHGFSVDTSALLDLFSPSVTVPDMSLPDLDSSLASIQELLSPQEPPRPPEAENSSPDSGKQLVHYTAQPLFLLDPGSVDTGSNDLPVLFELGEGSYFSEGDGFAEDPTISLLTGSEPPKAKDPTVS
# ETV1, sequence (P50549 whole entry): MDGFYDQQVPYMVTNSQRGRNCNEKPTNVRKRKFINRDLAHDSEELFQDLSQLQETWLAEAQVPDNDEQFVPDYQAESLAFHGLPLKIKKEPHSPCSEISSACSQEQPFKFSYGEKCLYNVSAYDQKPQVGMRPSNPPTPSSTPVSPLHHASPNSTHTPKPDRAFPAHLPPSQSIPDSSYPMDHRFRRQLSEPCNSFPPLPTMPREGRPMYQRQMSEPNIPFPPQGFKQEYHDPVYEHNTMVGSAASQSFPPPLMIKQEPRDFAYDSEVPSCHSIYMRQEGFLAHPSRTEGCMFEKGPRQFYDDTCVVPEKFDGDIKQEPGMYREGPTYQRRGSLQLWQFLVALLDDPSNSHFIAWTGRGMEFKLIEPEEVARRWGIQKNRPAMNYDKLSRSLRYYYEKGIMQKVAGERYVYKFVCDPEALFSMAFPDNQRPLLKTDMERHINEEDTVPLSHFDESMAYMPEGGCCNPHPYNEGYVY
# ETV5, sequence (P41161 whole entry): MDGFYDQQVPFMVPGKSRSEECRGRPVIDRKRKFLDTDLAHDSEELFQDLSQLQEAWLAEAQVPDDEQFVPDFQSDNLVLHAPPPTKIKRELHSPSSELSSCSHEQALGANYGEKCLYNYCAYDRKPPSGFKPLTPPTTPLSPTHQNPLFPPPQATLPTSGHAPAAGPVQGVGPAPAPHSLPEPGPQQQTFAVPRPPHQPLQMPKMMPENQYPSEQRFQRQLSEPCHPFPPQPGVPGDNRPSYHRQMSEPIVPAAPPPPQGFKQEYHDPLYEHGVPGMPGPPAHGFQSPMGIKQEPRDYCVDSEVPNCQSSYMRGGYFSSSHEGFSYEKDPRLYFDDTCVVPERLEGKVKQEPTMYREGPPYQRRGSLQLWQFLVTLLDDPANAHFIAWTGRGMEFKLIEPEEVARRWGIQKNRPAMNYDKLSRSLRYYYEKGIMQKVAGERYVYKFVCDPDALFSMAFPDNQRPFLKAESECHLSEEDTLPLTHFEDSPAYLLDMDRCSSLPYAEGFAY
# CRX, sequence (O43186 whole entry): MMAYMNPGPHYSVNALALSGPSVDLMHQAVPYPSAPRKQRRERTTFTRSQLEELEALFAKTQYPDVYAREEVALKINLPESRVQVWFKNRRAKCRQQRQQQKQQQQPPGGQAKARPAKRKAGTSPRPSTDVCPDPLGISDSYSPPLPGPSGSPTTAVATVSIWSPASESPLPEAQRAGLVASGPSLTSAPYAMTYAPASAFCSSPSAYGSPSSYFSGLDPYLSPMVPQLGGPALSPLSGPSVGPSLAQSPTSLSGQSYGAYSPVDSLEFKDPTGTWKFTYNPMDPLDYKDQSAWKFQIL
# ETV6, sequence (P41212 whole entry): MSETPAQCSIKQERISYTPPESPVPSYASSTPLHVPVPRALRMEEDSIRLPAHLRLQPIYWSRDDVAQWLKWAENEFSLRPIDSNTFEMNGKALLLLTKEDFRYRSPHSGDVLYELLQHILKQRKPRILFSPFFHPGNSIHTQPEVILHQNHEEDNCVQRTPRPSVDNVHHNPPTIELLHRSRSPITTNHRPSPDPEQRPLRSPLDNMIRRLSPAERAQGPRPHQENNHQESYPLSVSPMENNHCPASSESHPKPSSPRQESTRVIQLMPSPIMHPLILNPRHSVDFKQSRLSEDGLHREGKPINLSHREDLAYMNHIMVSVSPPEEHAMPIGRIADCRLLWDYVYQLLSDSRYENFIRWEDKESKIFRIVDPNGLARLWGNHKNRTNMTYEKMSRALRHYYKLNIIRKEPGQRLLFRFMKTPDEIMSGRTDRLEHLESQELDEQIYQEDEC
# ELF4, sequence (Q99607 whole entry): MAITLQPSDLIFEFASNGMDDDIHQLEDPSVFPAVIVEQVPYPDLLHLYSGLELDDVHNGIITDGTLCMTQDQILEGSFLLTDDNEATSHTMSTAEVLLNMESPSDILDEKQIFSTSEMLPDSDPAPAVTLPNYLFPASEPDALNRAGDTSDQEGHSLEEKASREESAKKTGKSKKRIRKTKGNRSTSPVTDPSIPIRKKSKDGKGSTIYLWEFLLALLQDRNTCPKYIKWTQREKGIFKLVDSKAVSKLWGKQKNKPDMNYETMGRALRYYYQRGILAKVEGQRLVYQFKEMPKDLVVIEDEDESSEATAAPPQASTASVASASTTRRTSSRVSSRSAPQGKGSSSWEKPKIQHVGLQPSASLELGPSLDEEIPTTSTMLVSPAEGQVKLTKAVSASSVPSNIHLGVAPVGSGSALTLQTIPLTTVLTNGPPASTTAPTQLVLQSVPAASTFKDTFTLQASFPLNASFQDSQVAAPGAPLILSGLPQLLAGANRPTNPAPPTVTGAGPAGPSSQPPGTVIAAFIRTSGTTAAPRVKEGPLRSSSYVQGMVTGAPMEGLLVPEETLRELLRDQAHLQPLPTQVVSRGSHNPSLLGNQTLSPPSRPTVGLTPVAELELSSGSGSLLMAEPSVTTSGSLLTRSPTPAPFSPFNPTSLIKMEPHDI
sequence,measurement,setting,value
TAAAAT,binding signal,[1],"1.14 fold enrichment (6-mer frequency, TF over GST control)"
same,binding signal,[2],"1.22 fold enrichment (6-mer frequency, TF over GST control)"
same,binding signal,[3],"1.48 fold enrichment (6-mer frequency, TF over GST control)"
same,binding signal,[4],"1.19 fold enrichment (6-mer frequency, TF over GST control)"
same,binding signal,[5],"1.2 fold enrichment (6-mer frequency, TF over GST control)"
same,binding signal,[6],"1.2 fold enrichment (6-mer frequency, TF over GST control)"
same,binding signal,[7],"1.34 fold enrichment (6-mer frequency, TF over GST control)"
same,binding signal,[8],"1.27 fold enrichment (6-mer frequency, TF over GST control)"
same,binding signal,[9],"1.76 fold enrichment (6-mer frequency, TF over GST control)"
same,binding signal,[10],"1.22 fold enrichment (6-mer frequency, TF over GST control)"
same,binding signal,[11],"1.22 fold enrichment (6-mer frequency, TF over GST control)"
same,binding signal,[12],"1.28 fold enrichment (6-mer frequency, TF over GST control)"
same,binding signal,[13],"1.28 fold enrichment (6-mer frequency, TF over GST control)"
same,binding signal,[14],"1.14 fold enrichment (6-mer frequency, TF over GST control)"
same,binding signal,[15],"1.17 fold enrichment (6-mer frequency, TF over GST control)"
same,binding signal,[16],"1.15 fold enrichment (6-mer frequency, TF over GST control)"
same,binding signal,[17],"1.17 fold enrichment (6-mer frequency, TF over GST control)"
same,binding signal,[18],"1.18 fold enrichment (6-mer frequency, TF over GST control)"
